Assay outcomes: PubChem, The Scripps Research Institute Molecular Screening Center
Sampled rows, rich in hits. Any-hit rate of the full collection: about 3.5%.
MITF primary: human MITF inhibition, primary screen | O75030 | AlphaScreen MITF homodimerization, bead proximity signal | inhibition, % at 2.6 µM | 650,000 compounds, 0.91% hits | AID 1259374; in the data active means inhibition above about 50%
GPR151 activ: activators of human GPR151; Q8TDV0; 650,000 compounds, 1% hits; activation, % at 11.2 µM; PathHunter beta-arrestin GPR151 cells, luminescence; AID 1508602; in the data active means activation above about 4.9%
Target sequence (Q8TDV0 whole entry, looked up): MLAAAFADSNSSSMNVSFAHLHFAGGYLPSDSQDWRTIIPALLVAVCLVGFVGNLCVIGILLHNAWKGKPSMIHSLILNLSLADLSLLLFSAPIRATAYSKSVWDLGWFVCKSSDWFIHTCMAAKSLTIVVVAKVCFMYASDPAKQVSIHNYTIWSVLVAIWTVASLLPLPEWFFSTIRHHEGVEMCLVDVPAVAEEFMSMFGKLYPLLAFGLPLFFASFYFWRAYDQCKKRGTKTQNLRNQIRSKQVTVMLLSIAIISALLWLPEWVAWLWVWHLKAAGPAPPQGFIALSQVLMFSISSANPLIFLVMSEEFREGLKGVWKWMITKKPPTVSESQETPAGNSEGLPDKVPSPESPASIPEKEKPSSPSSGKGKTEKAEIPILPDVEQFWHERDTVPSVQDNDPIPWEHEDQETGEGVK
TEAD-YAP inh: TEAD-YAP interaction inhibition | HEK-TIYL cells, TEAD-Gal4/YAP UAS-luciferase luminescence | 640,000 compounds, 1.4% hits | AID 1259422 | inhibition, % at 9.12 µM; in the data active means inhibition above about 32%
FBW7 act: human FBW7 E3 ligase activation, primary screen; normalized activity (activation), % at 26.1 µM; 650,000 compounds, 0.13% hits; AID 1259310; AlphaScreen FBW7–phospho-cyclin E peptide binding, activator screen; in the data active means normalized activity above about 1.9%;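 further: purified mutant Fbw7 with reduced substrate affinity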
MITF confirm: human MITF inhibition, confirmation. shares compounds with MITF primary. AlphaScreen MITF homodimerization, biotin/His-MITF beads. 4,700 compounds, 16% hits. inhibition, % at 2.6 µM;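 active means inhibition above a cutoff derived from the DMSO control wells, cut at about 28% in these data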;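 further: inhibitors lower the bead chemiluminescence by keeping MITF from dimerizing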
AS interf ctr: counter-screen: compounds optically interfering with AlphaScreen; AID 1259376; inhibition, % at 2.6 µM; shares compounds with MITF primary; 4,700 compounds, 7.6% hits; LysRS AlphaScreen counterscreen, signal interference, triplicate;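 active means inhibition above a cutoff derived from the DMSO control wells, cut at about 30% in these data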
Hits are given with their value.

How did COCCNc1nc2c(c(=O)n(C)c(=O)n2C)n1Cc1ccccc1Cl do in these assays?
MITF primary: inactive; GPR151 activ: inactive; TEAD-YAP inh: inactive; FBW7 act: inactive

How did CCCCCCNc1ccc([N+](=O)[O-])cc1[N+](=O)[O-] do in these assays?
MITF primary: inactive; GPR151 activ: inactive; TEAD-YAP inh: inactive; FBW7 act: inactive

What do the screens show for `CCCOC(=O)c1c(N)sc2c1CCC(C)C2` (stereo not given)?
MITF primary: inactive; GPR151 activ: inactive; TEAD-YAP inh: inactive; FBW7 act: inactive

How did COc1cc(OC)c(OC)cc1CN1CCN(Cc2ccccc2C(F)(F)F)CC1 do in these assays?
MITF primary: 75.9; GPR151 activ: inactive; TEAD-YAP inh: inactive; FBW7 act: inactive; MITF confirm: inactive; AS interf ctr: inactive

What do the screens show for `O=C(CNC1CCCCC1)Nc1ccccc1N1CCOCC1`?
MITF primary: 55; GPR151 activ: inactive; TEAD-YAP inh: inactive; FBW7 act: inactive; MITF confirm: inactive; AS interf ctr: inactive

What do the screens show for `CCOc1ccc(NC(=O)C(=O)NCC(C)C)cc1`?
MITF primary: inactive; GPR151 activ: inactive; TEAD-YAP inh: inactive; FBW7 act: inactive

What do the screens show for `O=C(NCCc1ccncc1)c1csc(-n2cccc2)n1`?
MITF primary: 52; GPR151 activ: inactive; TEAD-YAP inh: inactive; FBW7 act: inactive; MITF confirm: inactive; AS interf ctr: inactive

What do the screens show for `CCOc1ccc(NC2=CC(=O)CCC2)cc1`?
MITF primary: inactive; GPR151 activ: inactive; TEAD-YAP inh: inactive; FBW7 act: inactive

What do the screens show for `O=C(CNCc1ccc2c(c1)OCO2)Nc1ccc(N2CCCC2)cc1`?
MITF primary: 61.6; GPR151 activ: inactive; TEAD-YAP inh: inactive; FBW7 act: inactive; MITF confirm: inactive; AS interf ctr: inactive

How did CCOc1ccc(CN2CCN(C3CCC(C)CC3)CC2)cc1 (stereo not given) do in these assays?
MITF primary: 71; GPR151 activ: inactive; TEAD-YAP inh: inactive; FBW7 act: inactive; MITF confirm: inactive; AS interf ctr: inactive

What do the screens show for `O=C1OC(c2cccc([N+](=O)[O-])c2)=N/C1=C\c1ccc(OCc2ccccc2)cc1`?
MITF primary: 64; GPR151 activ: inactive; TEAD-YAP inh: inactive; FBW7 act: inactive; MITF confirm: 37; AS interf ctr: inactive

What do the screens show for `Fc1cccc(CN2CCC(N3CCN(c4ccccc4)CC3)CC2)c1`?
MITF primary: 77; GPR151 activ: inactive; TEAD-YAP inh: inactive; FBW7 act: inactive; MITF confirm: inactive; AS interf ctr: inactive

Results for CCCNS(=O)(=O)c1ccc2c(c1)OCCO2 ?
MITF primary: inactive; GPR151 activ: inactive; TEAD-YAP inh: inactive; FBW7 act: inactive

What do the screens show for `Cc1ccc(C2=NN(S(=O)(=O)c3ccccc3)C(c3ccc(C)cc3)C2)cc1` (stereo not given)?
MITF primary: inactive; GPR151 activ: inactive; TEAD-YAP inh: inactive; FBW7 act: inactive

What do the screens show for `COc1ccc(N2CCN(Cc3ccc(OC)cc3OC)CC2)cc1`?
MITF primary: inactive; GPR151 activ: inactive; TEAD-YAP inh: inactive; FBW7 act: inactive

Results for O=C1C2C3C=CC(C4CC34)C2C(=O)N1/N=C/c1ccc([N+](=O)[O-])cc1 (stereo not given) ?
MITF primary: inactive; GPR151 activ: inactive; TEAD-YAP inh: inactive; FBW7 act: inactive

What do the screens show for `COc1cc(C2C(C(=O)OC(C)C)=C(C)NC3=C2C(=O)CC(c2ccccc2)C3)ccc1OCc1ccccc1` (stereo not given)?
MITF primary: 64; GPR151 activ: inactive; TEAD-YAP inh: inactive; FBW7 act: inactive; MITF confirm: inactive; AS interf ctr: inactive

What do the screens show for `CCOc1cc(C=O)ccc1OCCCCN1CCN(CC)CC1`?
MITF primary: 71; GPR151 activ: inactive; TEAD-YAP inh: inactive; FBW7 act: inactive; MITF confirm: inactive; AS interf ctr: inactive

Results for COc1ccc(CN2CCN(Cc3cccc(C)c3)CC2)c(OC)c1 ?
MITF primary: 69; GPR151 activ: inactive; TEAD-YAP inh: inactive; FBW7 act: inactive; MITF confirm: inactive; AS interf ctr: inactive

What do the screens show for `O=S(=O)(/C=C/c1ccccc1)N1CCN(CC(O)COc2ccccc2F)CC1` (stereo not given)?
MITF primary: 60; GPR151 activ: inactive; TEAD-YAP inh: inactive; FBW7 act: inactive; MITF confirm: inactive; AS interf ctr: inactive

How did Clc1cc(Cl)c(OCCCN2CCNCC2)c(Cl)c1 do in these assays?
MITF primary: 56.5; GPR151 activ: inactive; TEAD-YAP inh: inactive; FBW7 act: inactive; MITF confirm: inactive; AS interf ctr: inactive

How did CC(C)(Cl)CNS(=O)(=O)c1ccccc1 do in these assays?
MITF primary: inactive; GPR151 activ: inactive; TEAD-YAP inh: inactive; FBW7 act: inactive

What do the screens show for `COc1ccc(C2=NN(CC(=O)NCCN(C)C)C(=O)CC2)cc1`?
MITF primary: inactive; GPR151 activ: inactive; TEAD-YAP inh: inactive; FBW7 act: inactive

How did COCCOC(=O)/C(C#N)=C/c1ccc(N(C)c2ccccc2)cc1 do in these assays?
MITF primary: inactive; GPR151 activ: inactive; TEAD-YAP inh: inactive; FBW7 act: inactive

What do the screens show for `CCN1C(=O)/C(=C/c2ccc(-c3ccc([N+](=O)[O-])cc3)o2)NC1=S`?
MITF primary: 52; GPR151 activ: inactive; TEAD-YAP inh: inactive; FBW7 act: inactive; MITF confirm: inactive; AS interf ctr: inactive

What do the screens show for `CC(C)C[C@H]1C(=O)N2CCN(Cc3ccccc3F)C[C@@H]2C(=O)N1C`?
MITF primary: inactive; GPR151 activ: inactive; TEAD-YAP inh: inactive; FBW7 act: inactive

How did C/C(CC(=O)NCC(C)C)=N\NC(=O)C(=O)Nc1ccc(C)c(Cl)c1 do in these assays?
MITF primary: inactive; GPR151 activ: inactive; TEAD-YAP inh: inactive; FBW7 act: inactive

Results for CCOC(=O)C1CCN(C(=O)C2CCN(Cc3cccc(OC)c3)CC2)CC1 ?
MITF primary: 52.1; GPR151 activ: inactive; TEAD-YAP inh: inactive; FBW7 act: inactive; MITF confirm: inactive; AS interf ctr: inactive

What do the screens show for `CCCc1nnc2sc(NC(=O)c3ccccc3)nn12`?
MITF primary: inactive; GPR151 activ: inactive; TEAD-YAP inh: inactive; FBW7 act: inactive

How did C/C(=N\OCC(=O)Nc1cc(C)on1)c1ccc(Br)cc1 do in these assays?
MITF primary: inactive; GPR151 activ: inactive; TEAD-YAP inh: inactive; FBW7 act: inactive

What do the screens show for `O=S(=O)(Cc1ccccc1)N1CCN(C2CCN(Cc3ccccc3)CC2)CC1`?
MITF primary: 65; GPR151 activ: inactive; TEAD-YAP inh: inactive; FBW7 act: inactive; MITF confirm: inactive; AS interf ctr: inactive

What do the screens show for `COc1ccc(Br)cc1CN1CCN(C(=O)c2ccccc2)CC1`?
MITF primary: inactive; GPR151 activ: inactive; TEAD-YAP inh: inactive; FBW7 act: inactive

How did Cc1nn(-c2ccccc2)c2sc(C(=O)Nc3ccc(Cl)cc3)cc12 do in these assays?
MITF primary: inactive; GPR151 activ: inactive; TEAD-YAP inh: inactive; FBW7 act: inactive
